From PubChem BioAssay come the findings set out here.

Calls of active or inactive are those of the source.

Experiment [1] is described as follows: optical density shifts of acrAB sulA E. coli – strain DRC41, OD650, 48 h, E. coli filamentation inducer project, primary screen (AID 1152).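 Further: E. coli MC1000 strain DRC41 lacking acrAB efflux pump and sulA.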 As to conditions: higher = more signal, called active from +8 up or from −8 down.
A short description of experiment [2]: probe aLefty1 binding on compound microarray – biochemical, small-molecule microarray, 635/667 nm fluorescence, primary screen (AID 1153).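 Further: score merges spot fluorescence with signal-to-noise ratio from the scanned slide images.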 As to conditions: higher = more signal.
Experiment [3] in a line: plasmodial surface anion channel blockers, osmotic lysis – cell-based, P. falciparum Indochina, OD700, 1 h, primary screen (AID 1154). As to conditions: P. falciparum Indochina infected RBC osmotic lysis, higher = more signal, called active from +8 up or from −8 down.
Experiment [4] can be described thus: plasmodial surface anion channel blockers, osmotic lysis – cell-based, P. falciparum Indochina, OD700, 2 h, primary screen (AID 1155).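 Further: lysis reports solute entry through the parasite surface anion channel PSAC.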 As to conditions: P. falciparum Indochina infected erythrocytes, higher = more signal, called active from +8 up or from −8 down.
Experiment [5] is described as follows: changes in parasitized red cell lysis, either direction – P. falciparum Indochina, OD700, 3 h, PSAC antagonist project, primary screen (AID 1156). As to conditions: P. falciparum-infected erythrocytes, osmotic lysis, higher = more signal, called active from +8 up or from −8 down.
Experiment [6] is described as follows: plasmodial surface anion channel blockers, osmotic lysis – cell-based, P. falciparum Indochina, OD700, 18 h, primary screen (AID 1157). As to conditions: P. falciparum Indochina infected erythrocytes, osmotic lysis OD700, 18 h; higher = more signal, called active from +8 up or from −8 down.
Experiment [7] is described as follows: S6 kinase pathway phospho-S6 level changes – cell-based, A549, cytoblot, luminescence, serum-stimulated, primary screen (AID 1158).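 Further: serum-stimulated A549 lung adenocarcinoma cells; signal is phosphorylated S6 detected by cytoblot immunostaining with HRP secondary.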 As to conditions: 5 h, higher = more signal.
In experiment [8] the target is NADPH oxidase 2 (Homo sapiens) (UniProt P04839). Nature of the experiment: compounds shifting NOX2 Amplex Red fluorescence – cell-based, HEK293-NOX2, PMA-stimulated, NOX inhibitor project, primary screen (AID 1159). Further: test concentration not given here. As to conditions: 45 min, higher = more signal, called active from +8 up or from −8 down.
Experiment [9] addresses NADPH oxidase 4 (Homo sapiens) (UniProt Q9NPH5). The experiment in a line: compounds shifting NOX4 Amplex Red fluorescence – cell-based, HEK293-NOX4, tetracycline-induced, NOX inhibitor project, primary screen (AID 1160). As to conditions: HEK293-NOX4, Amplex Red H2O2 fluorescence, 45 min; higher = more signal, called active from +8 up or from −8 down.
The target of experiment [10] is NADPH oxidase 5 (Homo sapiens) (UniProt Q96PH1). Nature of the experiment: compounds shifting NOX5 Amplex Red fluorescence – cell-based, HEK293-NOX5, NOX inhibitor project, primary screen (AID 1161). As to conditions: HEK293-NOX5, ionomycin, 45 min, higher = more signal.
Sequence of NADPH oxidase 5 (Homo sapiens) (Q96PH1 whole entry, looked up): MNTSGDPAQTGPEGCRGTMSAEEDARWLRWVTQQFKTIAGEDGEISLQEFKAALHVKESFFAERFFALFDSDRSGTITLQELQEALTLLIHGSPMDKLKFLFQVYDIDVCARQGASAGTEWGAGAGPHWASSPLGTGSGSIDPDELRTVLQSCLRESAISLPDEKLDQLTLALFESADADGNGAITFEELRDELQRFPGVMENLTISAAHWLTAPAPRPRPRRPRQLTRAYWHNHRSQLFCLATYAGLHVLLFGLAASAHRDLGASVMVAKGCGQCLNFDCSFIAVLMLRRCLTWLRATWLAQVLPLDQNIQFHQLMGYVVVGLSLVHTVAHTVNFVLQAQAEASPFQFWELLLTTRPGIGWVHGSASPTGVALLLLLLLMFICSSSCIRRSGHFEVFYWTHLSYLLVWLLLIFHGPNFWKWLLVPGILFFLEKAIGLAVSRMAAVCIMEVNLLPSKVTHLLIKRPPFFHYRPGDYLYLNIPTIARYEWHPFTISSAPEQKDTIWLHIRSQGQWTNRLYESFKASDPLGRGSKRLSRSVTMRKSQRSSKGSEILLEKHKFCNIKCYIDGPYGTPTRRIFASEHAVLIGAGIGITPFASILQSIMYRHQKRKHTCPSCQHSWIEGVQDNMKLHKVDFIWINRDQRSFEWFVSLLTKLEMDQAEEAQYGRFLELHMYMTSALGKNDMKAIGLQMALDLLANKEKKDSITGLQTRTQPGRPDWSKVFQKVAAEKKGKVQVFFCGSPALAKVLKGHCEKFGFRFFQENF

Sequence of NADPH oxidase 2 (Homo sapiens) (P04839 whole entry, looked up): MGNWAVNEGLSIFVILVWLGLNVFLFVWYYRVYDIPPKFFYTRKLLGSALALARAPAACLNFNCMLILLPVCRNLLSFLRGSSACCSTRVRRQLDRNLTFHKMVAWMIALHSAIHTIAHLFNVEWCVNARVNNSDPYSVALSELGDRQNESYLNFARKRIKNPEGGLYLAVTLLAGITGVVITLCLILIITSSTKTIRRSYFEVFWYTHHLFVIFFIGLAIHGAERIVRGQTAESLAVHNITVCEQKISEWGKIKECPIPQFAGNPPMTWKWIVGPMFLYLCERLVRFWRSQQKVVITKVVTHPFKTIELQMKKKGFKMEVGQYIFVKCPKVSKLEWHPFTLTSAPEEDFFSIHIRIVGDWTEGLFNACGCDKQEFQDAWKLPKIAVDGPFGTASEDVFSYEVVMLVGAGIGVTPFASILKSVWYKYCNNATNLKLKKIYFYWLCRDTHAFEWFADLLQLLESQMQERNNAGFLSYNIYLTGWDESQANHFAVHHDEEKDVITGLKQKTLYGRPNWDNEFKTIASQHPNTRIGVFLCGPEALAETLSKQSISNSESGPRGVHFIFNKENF
Sequence of NADPH oxidase 4 (Homo sapiens) (Q9NPH5 whole entry, looked up): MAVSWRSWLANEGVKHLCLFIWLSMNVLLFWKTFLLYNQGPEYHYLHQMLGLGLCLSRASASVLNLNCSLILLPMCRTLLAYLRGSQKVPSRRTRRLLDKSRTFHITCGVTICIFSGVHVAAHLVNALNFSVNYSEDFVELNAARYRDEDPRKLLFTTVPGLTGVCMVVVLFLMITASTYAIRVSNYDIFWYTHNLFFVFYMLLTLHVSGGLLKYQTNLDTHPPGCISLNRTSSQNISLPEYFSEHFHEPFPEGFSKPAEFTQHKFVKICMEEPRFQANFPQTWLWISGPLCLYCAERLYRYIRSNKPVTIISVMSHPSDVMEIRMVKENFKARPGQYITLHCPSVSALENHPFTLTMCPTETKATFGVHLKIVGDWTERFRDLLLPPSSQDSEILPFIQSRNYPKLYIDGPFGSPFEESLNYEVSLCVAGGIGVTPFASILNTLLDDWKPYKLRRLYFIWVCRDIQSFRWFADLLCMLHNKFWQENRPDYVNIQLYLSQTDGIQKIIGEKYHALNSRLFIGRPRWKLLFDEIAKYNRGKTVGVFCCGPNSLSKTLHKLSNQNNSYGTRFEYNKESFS

For the compound `NC(=O)[C@@H]1[C@H]2C(=O)O[C@H](c3ccccc3)[C@H](c3ccccc3)N2[C@H](c2ccc(OCCO)cc2)[C@@]12C(=O)Nc1ccc(C#CCCO)cc12`, the z-score in experiment [1] is 0.498 (inactive); in [3], 22.5 (active); in experiment [4], 4.8 (inactive); in experiment [5] it was 2.59 (inactive); in experiment [6] it was 0.908 (inactive); in experiment [7] it was 0.229. The figures for the z-score in experiment [8], in [9] and in experiment [10] were 1.5 (inactive), 1.15 (inactive) and 0.92, respectively. Moreover, the composite z-score in experiment [2] amounted to 0.0253.

For the compound `COC(=O)[C@@]1(Cc2ccccc2)[C@H]2c3cc(C(=O)N4CCCC4)n(CCSCCO)c3C[C@H]2CN1C(=O)c1ccccc1`, the z-score in [1] was -1.88 (inactive); in experiment [3] it was 1.5 (inactive); in experiment [4], 0.636 (inactive); in experiment [5], 0.57 (inactive); in experiment [6], 0.691 (inactive); in experiment [7], -0.653. Besides, the results for the z-score in experiment [8], in experiment [9] and in [10] were 0.957 (inactive), -0.446 (inactive) and -0.987, respectively. In experiment [2], this compound registered a composite z-score of 0.597.

`O=C(NCC(O)CO)[C@@]1(CCS(=O)(=O)c2ccccc2)COC(c2ccc(OCCCO)cc2)=N1` (stereo not given in full): the z-score in [1] was 0.457 (inactive); in experiment [3], 29.3 (active); in [4] it was 22.3 (active); in experiment [5] it was 1.7 (inactive); in experiment [6], 2.91 (inactive); in experiment [7], -0.245. Also, the z-score is 0.299 (inactive) in experiment [8], 1.77 (inactive) in [9] and 1.51 in [10]. In experiment [2], the composite z-score was 0.467.

On to `C=C(COC)/C(=C/C[C@@H](OC(C)=O)c1ccc(CO)o1)c1cc(C(=O)OC)ccc1OC`, for which the z-score is 0.265 (inactive) in experiment [1]; 1.56 (inactive) in experiment [3]; 0.362 (inactive) in experiment [4]; 0.389 (inactive) in experiment [5]; 0.0621 (inactive) in experiment [6]; 0.187 in [7]. The results for the z-score in [8], in [9] and in [10] were 0.184 (inactive), -0.207 (inactive) and 0.13, respectively. This compound also yielded a composite z-score in experiment [2] of 0.051.

On to `COCCCNC(=O)[C@@H]1c2ccccc2C(=O)N(C2Cc3ccccc3C2)[C@H]1c1ccc(CO)cc1`, for which the z-score was 0.748 (inactive) in [1]; 3.1 (inactive) in [3]; 1.18 (inactive) in [4]; 0.65 (inactive) in experiment [5]; 0.476 (inactive) in experiment [6]; -0.256 in [7]. Further, the values for the z-score in [8], in experiment [9] and in [10] were -0.193 (inactive), 0.444 (inactive) and -0.0459, respectively. Further, in [2], the composite z-score is -0.0603.

`COCCOC(=O)N1C(=O)[C@@]2(c3cc(C#CCC(C(=O)OC)C(=O)OC)ccc31)[C@H](c1ccc(O)cc1)N1[C@H](c3ccccc3)[C@H](c3ccccc3)OC(=O)[C@H]1[C@@H]2C(=O)NC[C@H](O)c1ccccc1`: the z-score is 1.47 (inactive) in experiment [1]; 1.67 (inactive) in [3]; 0.223 (inactive) in [4]; -5.49 (inactive) in experiment [5]; -0.0973 (inactive) in experiment [6]; -0.158 in experiment [7]. Further, the z-score is 1.72 (inactive) in experiment [8], 0.876 (inactive) in [9] and 1.32 in experiment [10]. Also, in [2], the composite z-score was -0.159.

With `[N-]=[N+]=Nc1ccccc1C[C@]1(C(=O)O)N=C(c2ccc(OCCCO)cc2)O[C@H]1c1ccccc1N=[N+]=[N-]`, the z-score was 0.476 (inactive) in [1]; 30.8 (active) in [3]; 27.6 (active) in [4]; 2.88 (inactive) in experiment [5]; 4.45 (inactive) in experiment [6]; -0.0428 in experiment [7]. Also, the z-score in [8] is -2.72 (inactive); in experiment [9], 0.551 (inactive); in [10], -2.15. This compound came in with a composite z-score in experiment [2] of 0.612.

For the compound `C=CCC(OC(C)=O)[C@@H]1[C@@H](N(Cc2ccc(-c3ccccc3)cc2)C(=O)Cc2ccc(F)cc2)c2cc(OCCCO)ccc2N1C(=O)Cc1ccc2ccccc2c1` (stereo not given in full), the z-score is 0.882 (inactive) in [1]; 1.84 (inactive) in experiment [3]; 0.791 (inactive) in experiment [4]; -0.205 (inactive) in experiment [5]; 0.381 (inactive) in experiment [6]; -0.199 in [7]. Also, the z-score in experiment [8] was 0.587 (inactive); in [9], 0.512 (inactive); in [10], 1.88. In experiment [2], the composite z-score was determined as 0.0774.

As for `CCCCC(=C=CC[C@H](O)c1ccc(OCCO)cc1)C[C@H](O)COCc1ccccc1`, the z-score in experiment [1] is -0.088 (inactive); in experiment [3] it was 18.2 (active); in [4], 3.18 (inactive); in experiment [5], 0.871 (inactive); in [6], 1.02 (inactive); in experiment [7], -0.881. Also, the z-score in [8] is -0.751 (inactive); in experiment [9], -0.446 (inactive); in experiment [10], -2.05. For the same compound, the composite z-score in experiment [2] was -0.235.

For `O=C1C[C@@](C(=O)NCC(F)(F)F)(c2ccc([N+](=O)[O-])cc2)[C@@H](c2ccc(CO)cc2)N1CC12CC3CC(CC(C3)C1)C2`, the z-score in experiment [1] is -0.0809 (inactive); in experiment [3], 5.86 (inactive); in experiment [4], 0.525 (inactive); in experiment [5], 2.97 (inactive); in experiment [6], -0.092 (inactive); in [7], 2.16. Besides, the z-score is -0.178 (inactive) in experiment [8], -3.52 (inactive) in experiment [9] and -5.17 in experiment [10]. In experiment [2], this compound returned a composite z-score of 0.282.

Consider `COCCOC(=O)N1C(=O)[C@@]2(c3cc(C#CC4=CCCCC4)ccc31)[C@H](c1ccc(O)cc1)N1[C@H](c3ccccc3)[C@H](c3ccccc3)OC(=O)[C@H]1[C@@H]2C(=O)NC[C@H](O)c1ccccc1`, for which the z-score is 0.289 (inactive) in experiment [1]; 1.8 (inactive) in [3]; 0.44 (inactive) in experiment [4]; -0.164 (inactive) in [5]; 0.368 (inactive) in experiment [6]; -0.147 in [7]. Besides, the results for the z-score in experiment [8], in experiment [9] and in [10] were 1.5 (inactive), 0.547 (inactive) and 1.55, respectively. This compound also came in with a composite z-score in experiment [2] of 0.0406.

As to `C=CCNC(=O)[C@H]1[C@@H]2C(=O)O[C@@H](c3ccccc3)[C@@H](c3ccccc3)N2[C@@H](c2ccc(OCCO)cc2)[C@]12C(=O)Nc1ccc(C#CCNC(N)=O)cc12`, the z-score in [1] is -0.0661 (inactive); in [3], 2.59 (inactive); in experiment [4], 1.36 (inactive); in experiment [5], 1.42 (inactive); in experiment [6], 0.563 (inactive); in experiment [7], 0.326. The z-score in experiment [8] was 1.91 (inactive); in [9], 0.286 (inactive); in experiment [10], -0.621. In experiment [2], this compound returned a composite z-score of 0.0809.

For the compound `COC(=O)[C@@]1(Cc2ccc(F)cc2)[C@H]2c3cc(C(=O)N4CCCC4)n(CC4CC4)c3C[C@H]2CN1C(=O)c1ccccc1`, the z-score was -1.37 (inactive) in experiment [1]; 2.89 (inactive) in [3]; 0.0582 (inactive) in experiment [4]; 0.454 (inactive) in [5]; 0.666 (inactive) in [6]; 0.516 in experiment [7]. Besides, the z-score in experiment [8] was 0.0286 (inactive); in [9] it was -1.62 (inactive); in [10], -0.81. In addition, the composite z-score in experiment [2] was determined as 1.56.
